Records with an inconclusive call do not appear. A call without a number means that no potency is given here. Activity calls are given as the source filed them. Calls follow the shape of the full dose curve.
Potency is read from the fitted curve at half-maximal effect.

The test deals with Thyrotropin receptor (Homo sapiens) (UniProt P16473). Description: qHTS assay to identify small molecule antagonists of the thyroid stimulating hormone receptor (TSHR) signaling pathway (AID 1259385). Also: nearly all actives have a fitted effect of over 20% in size. To be noted: TSHR-HEK293 cAMP HTRF, TSH-stimulated antagonist mode; series mostly up to 92.4 µM. An excerpt: U.S. Tox21 Program National Center for Advancing Translational Sciences [NCATS] NIH Chemical Genomics Center [NCGC] U.S. Environmental Protection Agency [EPA] National Institutes of Environmental Health Sciences [NIEHS] National Toxicology Program [NTP] U.S. Food and Drug Administration [FDA] Tox21 Assay Overview: TSHR is the receptor for thyrotropin (thyroid stimulating hormone or TSH), a member of the glycoprotein hormone family. TSH is released by the anterior pituitary gland and is the main regulator of thyroid gland growth and development. Upon binding circulating thyrotropin, a G-protein signal cascade activates adenylyl cyclase and […] cAMP concentration is increased. cAMP is a key second messenger involved extensively in cellular signal transduction pathways associated with the majority of G-protein coupled receptors (GPCRs). The activation of these GPCRs by neurotransmitters, lipids, nucleotides, peptides and hormones results in the activation or the inhibition of plasma membrane-bound adenylate cyclase through heterotrimeric G-proteins. A cell-based TSHR assay can be used to screen chemical compounds that modulate TSHR either in agonist or antagonist mode.
Thyrotropin receptor (Homo sapiens), sequence (P16473 whole entry, looked up): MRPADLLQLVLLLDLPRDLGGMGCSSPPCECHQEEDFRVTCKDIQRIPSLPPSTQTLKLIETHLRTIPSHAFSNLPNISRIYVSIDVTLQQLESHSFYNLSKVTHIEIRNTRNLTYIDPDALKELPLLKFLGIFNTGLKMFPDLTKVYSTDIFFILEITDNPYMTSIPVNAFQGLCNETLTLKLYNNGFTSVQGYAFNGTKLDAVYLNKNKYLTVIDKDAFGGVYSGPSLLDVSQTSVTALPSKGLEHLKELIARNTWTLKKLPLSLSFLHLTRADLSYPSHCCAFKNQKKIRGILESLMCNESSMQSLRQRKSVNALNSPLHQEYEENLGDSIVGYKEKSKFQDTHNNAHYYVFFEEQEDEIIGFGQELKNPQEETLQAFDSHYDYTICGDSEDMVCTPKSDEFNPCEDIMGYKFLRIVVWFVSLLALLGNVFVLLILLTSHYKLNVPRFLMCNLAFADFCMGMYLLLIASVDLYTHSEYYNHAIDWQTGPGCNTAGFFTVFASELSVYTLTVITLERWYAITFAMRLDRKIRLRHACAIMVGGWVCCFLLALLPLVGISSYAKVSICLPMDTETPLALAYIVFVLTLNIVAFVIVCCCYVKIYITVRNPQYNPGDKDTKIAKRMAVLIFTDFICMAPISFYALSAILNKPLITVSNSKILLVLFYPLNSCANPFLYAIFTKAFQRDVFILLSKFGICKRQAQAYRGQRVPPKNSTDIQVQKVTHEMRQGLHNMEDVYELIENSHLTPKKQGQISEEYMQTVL
Tox21 Assay Protocol Summary: TSHR-Hek293 cells were dispensed at 800 cells/4uL/well in 1536-well white plates using a Multidrop dispenser. After the assay plates were incubated at a 37C/5% CO2 incubator for 18 hrs, 23 nL of compounds dissolved in DMSO, positive controls or DMSO only was transferred to the assay plate by a pin tool, followed by 1 ul medium containing Ro20-1724. For the antagonist mode screening, 1 uL of TSH was added on the top of the cell/compound mixtures to achieve a final agonist concentration of 1.5 ng/mL. After 30 min of incubation at room temperature, 2.5 ul/well of cAMP-d2 and 2.5 ul/well of anti-cAMP-cryptate were added respectively into the assay plates using a Flying Reagent Dispenser. The plates were incubated at room temperature for 1 hr. The fluorescence intensity in the plates was measured using an Envision plate reader. Each test compound was measured at 15 concentrations and in triplicates.
Take `CCN(CC)CCOc1ccc(Cc2ccccc2)cc1`: the Potency is 29.8 µM (active). With `CN(C)CCOc1ccccc1Cc1ccccc1` the figure was 29.8 µM (active); with `O=c1[nH]c(=O)n([C@H]2C[C@H](O)[C@@H](CO)O2)cc1C(F)(F)F`, “inactive”; with `Cc1cn([C@@H]2O[C@H](CO)[C@@H](O)[C@@H]2F)c(=O)[nH]c1=O`, “inactive”.

Take `CCOc1ccc(NS(=O)(=O)c2ccc(N)cc2)nn1`: the Potency result was “inactive”. As for `CC(=O)Oc1cc(C(C)C)c(OCCN(C)C)cc1C`, the Potency result is “inactive”. With `OCCN1CCN(CCO)CC1` the entry was “inactive”. With `O=[N+]([O-])c1nccn1CO[C@@H](CO)[C@H](O)CO` the entry was “inactive”; with `CCN[C@H]1CN(CCCOC)S(=O)(=O)c2sc(S(N)(=O)=O)cc21`, “inactive”; with `Cc1cc2nc(N)sc2cc1C`, “inactive”. With `CCOc1ccc2nc(N)sc2c1` the entry was “inactive”; with `CC/C=C\CCOC(=O)C(C)C`, “inactive”; with `O=c1[nH]cnc2c1ncn2[C@@H]1O[C@H](CO)[C@@H](O)[C@H]1O`, “inactive”. Regarding `CCCCNC(=S)NCCCC`, the Potency entry was “inactive”. With `C[C@@H](N)C(=O)O` the entry was “inactive”. In the case of `CCCCCCCCc1ccc(S(=O)(=O)O)cc1`, the Potency result was “inactive”. With `COc1ccccc1OCC(O)COC(N)=O` (stereo not given) the entry was “inactive”. With `COC(C)CCO` (stereo not given) the entry was “inactive”. With `O=C1CCCCC1C1CCCCC1` (stereo not given) the entry was “inactive”.

`CN1CCN(C2=Nc3cc(F)ccc3Cc3ccccc32)CC1`: the Potency result is “inactive”. With `COc1ccccc1N1CCN(CCCNc2cc(=O)n(C)c(=O)n2C)CC1` the entry was “inactive”; with `CC(C)C[C@H](NC(=O)OCC1c2ccccc2-c2ccccc21)C(=O)O`, “inactive”. With `FC(F)(F)c1ccccc1` the entry was “inactive”; with `CC(C)(C)c1cccc(O)c1`, “inactive”; with `CC(C)S`, “inactive”. On to `CCCCCCC`, for which the Potency entry was “inactive”.

Regarding `COc1cc(Cl)ccc1Cl`, the Potency result was “inactive”.

For the compound `C=C(C)C(=O)OCCOP(=O)(O)O`, the Potency entry is “inactive”. As to `c1ccc(CN(CC2=NCCN2)c2ccccc2)cc1`, the Potency result is “inactive”. With `CN(C)CC[C@@H](c1ccc(Cl)cc1)c1ccccn1` the entry was “inactive”; with `Cc1ccc(C)c(N)c1`, “inactive”; with `CC(=O)Nc1ccc(C)c(Cl)c1`, “inactive”. As for `CCOc1ccccc1N`, the Potency result was “inactive”. With `CN(CCCN1c2ccccc2CCc2ccccc21)CC(=O)c1ccc(Cl)cc1` the entry was “inactive”.

`CCOc1ccc(OCC)c(Cl)c1`: the Potency result is “inactive”. With `Cc1cc(NS(=O)(=O)c2ccc(N)cc2)nc(C)n1` the entry was “inactive”; with `CNCCC(Oc1ccccc1OC)c1ccccc1` (stereo not given), “inactive”.

Regarding `N#Cc1ccc(C(c2ccc(C#N)cc2)n2cncn2)cc1`, the Potency result is “inactive”. Consider `NC(=O)NS(=O)(=O)c1ccc(Cl)cc1`, for which the Potency entry is “inactive”. With `Cc1onc(-c2ccccc2)c1C(=O)Cl` the entry was “inactive”.

Values taken from PubChem BioAssay (Tox21).
